Screens from PubChem BioAssay.
esBAF inh – inhibitors of esBAF chromatin remodeling in mouse ES cells; Bmi1-luciferase knock-in reporter, 24 h; 100% = twice the neutral-well signal; reporter increase, % at 12.5 µM; 2% of 350,000 active; in the data active means activation above about 40%;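 further: 0% = median of the plate's neutral control wells and 100% = double that signal; a rise in the Bmi1 reporter signal indicates esBAF inhibition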
A3A deaminase – blocks human APOBEC3A ssDNA deamination | recombinant A3A, FAM/TAMRA ssDNA deamination fluorescence | AID 493011 | inhibition, % at 20 µM | 0.41% of 330,000 active | P31941;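 active means at least 40% inhibition at 20 µM here, with at most 30% in a related deaminase screen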;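 further: plate controls were A3A with DMSO for no effect and wells lacking A3A enzyme for full effect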
Target sequence (P31941 whole entry, looked up): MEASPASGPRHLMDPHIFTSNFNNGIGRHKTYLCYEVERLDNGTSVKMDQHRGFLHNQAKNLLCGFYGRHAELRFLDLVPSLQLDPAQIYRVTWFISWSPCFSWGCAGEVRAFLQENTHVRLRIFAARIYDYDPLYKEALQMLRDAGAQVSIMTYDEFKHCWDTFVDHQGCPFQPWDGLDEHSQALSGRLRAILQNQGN
APOBEC3G inh – blocks human APOBEC3G single-stranded DNA deamination; Q9HC16; recombinant A3G, ssDNA deamination FAM/TAMRA fluorescence; inhibition, % at 20 µM; 0.28% of 330,000 active; AID 493012;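 active means inhibition of at least 40% at 20 µM, with no more than 30% in the related APOBEC3A deaminase screen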;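 further: plate controls were DMSO wells with A3G for no effect and wells lacking A3G enzyme for full effect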
Wnt act – Wnt/beta-catenin pathway activation. 1.2% of 300,000 active. AID 743398. Wnt/beta-catenin reporter cell assay, activator, plate reader. activation, % at 9.35 µM; in the data active means activation above about 30%, passing the limit was not always enough;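 further: 0% = neutral control wells and 100% = positive control wells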
MITF TRPM1 HTS – activators of MITF-driven TRPM1 promoter activity in SK-MEL-5 cells; activation, % at 12.5 µM; SK-MEL-5 TRPM1-promoter luciferase, 24 h; % of positive control, neutral wells = 0; AID 588334; 0.75% of 300,000 active;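 active means mean activation of at least 80% with every replicate also reaching 80%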;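 further: 0% = neutral control wells and 100% = parthenolide positive control wells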
PHOSPHO1 block – PHOSPHO1 (human) inhibition; Q8TCT1; recombinant PHOSPHO1, absorbance phosphatase assay; inhibition, % at 13.3 µM; 1.1% of 290,000 active; in the data active means inhibition above about 60%
Target sequence (Q8TCT1 whole entry, looked up): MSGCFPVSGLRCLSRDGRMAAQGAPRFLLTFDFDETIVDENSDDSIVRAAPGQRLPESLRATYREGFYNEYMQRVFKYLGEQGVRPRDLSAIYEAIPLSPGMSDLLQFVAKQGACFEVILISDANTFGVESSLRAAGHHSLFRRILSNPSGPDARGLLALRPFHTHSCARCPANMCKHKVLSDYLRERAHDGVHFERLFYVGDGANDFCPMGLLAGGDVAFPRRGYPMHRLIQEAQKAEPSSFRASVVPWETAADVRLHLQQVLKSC
A3A conf – confirmation of human APOBEC3A DNA deaminase inhibitors | 63% of 1,400 active | inhibition, % at 20 µM | recombinant A3A, ssDNA deaminase UDG fluorescence assay | shares compounds with A3A deaminase;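 active means inhibition reaching a set limit, 80% of the first screen's cutoff, at 20 µM in any replicate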;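 further: plate controls were DMSO wells with A3A for no effect and wells lacking A3A enzyme for full effect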
UDG A3A counter – UDG inhibition in APOBEC3A counter-screen | shares compounds with A3A deaminase | UDG counterscreen, FAM/TAMRA uracil oligo fluorescence | inhibition, % at 20 µM | 1,000 tested, under 10 active | AID 504714; call rule not given here
Numbers without * were called inactive. An excerpt weighted towards active compounds, which were near 3.6% of everything screened.

C[n+]1cccc(/C=N/NC(=O)CC23CC4CC(CC(C4)C2)C3)c1 was read as A3A deaminase 44.7*, APOBEC3G inh 16.4, Wnt act -1.3, MITF TRPM1 HTS -1.7, PHOSPHO1 block -10.5, A3A conf 67.2* and UDG A3A counter 0.5.
For Cn1nc([N+](=O)[O-])nc1S(C)(=O)=O the results were esBAF inh -3.8, A3A deaminase 88.0*, APOBEC3G inh 9.9, Wnt act -0.2, MITF TRPM1 HTS -72.5, PHOSPHO1 block 35.9, A3A conf 88.2* and UDG A3A counter -3.5.
For CC(C)S(=O)(=O)N[C@@H]1c2cc3c(cc2[C@H](c2ccccc2)[C@H]1C)OCO3 the results were Wnt act -1.0.
C[C@H]1CN([C@@H](C)CO)C(=O)c2cc(NS(=O)(=O)c3cccs3)ccc2O[C@@H]1CN(C)C(=O)Nc1ccc(F)cc1 was read as esBAF inh 5.1.
Screening Cn1cc(SCC(=O)N2CCOCC2)c2ccccc21 returned esBAF inh 16.3, A3A deaminase -2.6, APOBEC3G inh -6.8, Wnt act 0.9 and PHOSPHO1 block 34.3.
Screening Cc1cccc(NC(=O)CC2SC(=O)N(c3ccccc3)C2=O)c1 (stereo not drawn) returned esBAF inh 15.4, A3A deaminase -1.6, APOBEC3G inh 0.8, MITF TRPM1 HTS -0.4 and PHOSPHO1 block 15.5.
CCOC(=O)C1CCCN(CC(=O)Nc2cc(C)cc(C)c2)C1 (stereo not drawn) was read as esBAF inh -4.5, A3A deaminase 60.1*, APOBEC3G inh 29.7, Wnt act -3.4, MITF TRPM1 HTS 0.0, PHOSPHO1 block -7.3 and A3A conf 28.8.
CCN1C(=NCCOC)N[C@@H](c2cccc(C(F)(F)F)c2)C(C(=O)OC)=C1C was read as esBAF inh -16.3, A3A deaminase 44.9*, APOBEC3G inh 13.7, Wnt act -4.0, MITF TRPM1 HTS 3.5, A3A conf 80.4* and UDG A3A counter -1.8.
Screening Nc1c(C(=O)NC2CCCCC2)nsc1C(=O)OCC(=O)NC1CCCCC1 returned esBAF inh 21.5, A3A deaminase -0.5, APOBEC3G inh -5.2 and PHOSPHO1 block -10.0.
COc1ccc2c(C)cc(N3CCN(Cc4ccccc4)CC3)nc2c1 was read as esBAF inh -0.7, A3A deaminase 41.0*, APOBEC3G inh 3.6, Wnt act 0.2, MITF TRPM1 HTS 7.8, PHOSPHO1 block 24.1 and A3A conf 24.8.
Screening CC(=O)Nc1ccc(C(=O)Nc2ccc3c(c2)OCCO3)cc1 returned esBAF inh -6.6, A3A deaminase -3.3, APOBEC3G inh -9.5, Wnt act 24.5, MITF TRPM1 HTS 40.8 and PHOSPHO1 block 9.8.
For CC(=O)N(C)C[C@H]1Oc2cc(C#C[C@@H](C)O)ccc2S(=O)(=O)N([C@@H](C)CO)C[C@H]1C the results were esBAF inh -4.0.
Screening COc1ccc(S(=O)(=O)Nc2ccc3c(c2)C(=O)N([C@H](C)CO)C[C@H](C)[C@@H](CN(C)S(=O)(=O)c2ccc(F)cc2)OCCCC[C@H](C)O3)cc1 returned esBAF inh -0.4.
CO[C@@H]1CN(C)C(=O)c2cc(NC(=O)Nc3cccc(F)c3)ccc2OC[C@@H](C)N(C(=O)C2CC2)C[C@H]1C was read as esBAF inh 3.4.
Screening O=C(O)c1ccc(-n2c(-c3cc(-c4ccco4)[nH]n3)n[nH]c2=S)cc1 returned esBAF inh -4.5, A3A deaminase 81.0, APOBEC3G inh 61.4, MITF TRPM1 HTS -0.5 and PHOSPHO1 block -22.9.
Screening COc1cc(/C=C/c2cccc[n+]2C)ccc1OCC(=O)Nc1ccccc1C returned esBAF inh -0.2, A3A deaminase 82.2*, APOBEC3G inh 23.4, Wnt act -1.1, MITF TRPM1 HTS 4.7, PHOSPHO1 block 14.6, A3A conf 72.5* and UDG A3A counter -0.4.
Screening C/C=C/c1cnc2c(c1)C(=O)N([C@@H](C)CO)C[C@H](C)[C@@H](CN(C)Cc1cccc(C(=O)O)c1)O2 returned esBAF inh -1.9.
For COCC(=O)N1[C@H](CO)[C@@H](c2ccccc2)[C@@H]1CN(C)C(=O)c1ccncc1 the results were esBAF inh -3.2.
For COc1ccccc1N1CCN(C(c2cc3ccc(C)cc3[nH]c2=O)c2nnnn2C2CCCC2)CC1 (stereo not drawn) the results were esBAF inh -1.4, A3A deaminase 2.7, APOBEC3G inh -2.1, Wnt act -3.2, MITF TRPM1 HTS inconclusive and PHOSPHO1 block 43.5.
For COc1cc(Cl)c(C)cc1NC(=O)CSc1sc2c(O)cc(=O)[nH]c2c1C#N the results were esBAF inh -4.6, A3A deaminase 69.4*, APOBEC3G inh 26.4, Wnt act -4.9, MITF TRPM1 HTS -6.1, PHOSPHO1 block 15.1, A3A conf 18.2* and UDG A3A counter 0.6.
Screening Cc1noc(C)c1S(=O)(=O)Nc1ccc2c(c1)C(=O)N([C@@H](C)CO)C[C@@H](C)[C@H](CN(C)Cc1ccccc1)OCCCC[C@@H](C)O2 returned esBAF inh 2.5.
Nc1nc(-c2ccccc2)cs1 was read as esBAF inh inconclusive, A3A deaminase -2.4, APOBEC3G inh -3.2, MITF TRPM1 HTS 38.0 and PHOSPHO1 block 19.7.
`CC1(OC(=O)C2CCCC2)C(=O)C=C2C=C3CCCCN3C=C2C1=O` (stereo not drawn) gave esBAF inh -3.8, A3A deaminase 43.9*, APOBEC3G inh 19.5, MITF TRPM1 HTS 1.7, PHOSPHO1 block 26.5, A3A conf 22.8* and UDG A3A counter 2.1.
`O=C(N/N=C/c1ccc2c(c1)OCO2)c1ccc(COCC(F)(F)C(F)F)cc1` gave A3A deaminase 98.1*, APOBEC3G inh -5.9, MITF TRPM1 HTS -15.3, PHOSPHO1 block 5.1, A3A conf -0.8 and UDG A3A counter -2.1.
N#C[C@H]1[C@@H](c2ccc(C3=CCCCC3)cc2)[C@@H](CO)N1S(=O)(=O)c1cccc(F)c1 was read as esBAF inh -5.4.
CO[C@@H]1CN(C)C(=O)c2cc(NC(=O)C3CC3)ccc2OC[C@@H](C)N(C(=O)c2ccccc2)C[C@@H]1C was read as esBAF inh 3.4.
`C[C@H]1CN([C@@H](C)CO)C(=O)c2cccc(NS(=O)(=O)c3ccc(Cl)cc3)c2O[C@H]1CN(C)C(=O)NC1CCCCC1` gave esBAF inh -0.4.
`CC1=NOC(=O)/C1=C\c1ccc(-c2ccc(Br)cc2C(=O)O)o1` gave esBAF inh -7.4, A3A deaminase 53.4*, APOBEC3G inh 16.1, Wnt act -0.4, MITF TRPM1 HTS 9.1, PHOSPHO1 block -67.3, A3A conf active and UDG A3A counter 4.7.
